Among the data in the supplement of paper PMC13380429 are morphology score and SARS-CoV-2 infection rate values, retold here.

Test [1] relates to Vero E6 infected with SARS-CoV-2. Description: morphology score (similarity to uninfected cells); higher = more like uninfected cells. Conditions: 24 h.
Test [2] shares this test system. The test can be described thus: SARS-CoV-2 infection rate relative to infected DMSO; higher = more infection, active = 60 or less. The note with it: 24 h.

Molecules are shown by their SMILES.

The molecule `O=c1[nH]nc2c3c(cccc13)N=C(CN1Cc3ccccc3C1)N2` (10 µM) had a morphology score in test [1] of 0.219. In test [2], the SARS-CoV-2 infection rate was 91% (inactive).

In the case of `Cn1nnc2c(C(N)=O)ncn2c1=O` [temozolomide] (10 µM), in test [1], the morphology score is -0.0949. In addition, the SARS-CoV-2 infection rate in test [2] was 114% (inactive).

For `COC(=O)C[C@](O)(CCCC(C)(C)O)C(=O)O[C@@H]1C(OC)=C[C@]23CCCN2CCc2cc4c(cc2[C@H]13)OCO4` [homoharringtonine] (10 µM), the morphology score in test [1] was determined as 0.837. Further, the SARS-CoV-2 infection rate in test [2] was 23% (active).

In test [1], `CC1(C)OC(=O)C(OCC2CC2)=C1c1ccc(S(C)(=O)=O)cc1` [firocoxib] (10 µM) displayed a morphology score of 0.218. Moreover, the SARS-CoV-2 infection rate in test [2] is 84.5% (inactive).

With `CCS(=O)(=O)N1CCC[C@@H]2CN3CCc4cc(OC)ccc4[C@@H]3C[C@@H]21` (10 µM), in test [1], the morphology score was determined as 0.0669. The SARS-CoV-2 infection rate in test [2] is 102% (inactive).

`C[C@@H](O)[C@H]1C(=O)N2C(C(=O)O)=C([C@H]3CCCO3)S[C@H]12` [faropenem] (10 µM) gave a morphology score in test [1] of 0.121. In addition, the SARS-CoV-2 infection rate in test [2] is 92.5% (inactive).

Regarding `CC(=O)Oc1ccccc1C(=O)Oc1ccccc1C(=O)O` [acetylsalicylsalicylic-acid] (10 µM), the morphology score in test [1] was determined as 0.0259. Further, in test [2], the SARS-CoV-2 infection rate was 103% (inactive).

In test [1], `C=CCN1C[C@H](C(=O)N(CCCN(C)C)C(=O)NCC)C[C@@H]2c3cccc4[nH]cc(c34)C[C@H]21` [cabergoline] (10 µM) came in with a morphology score of 0.0903. For the same molecule, the SARS-CoV-2 infection rate in test [2] is 104% (inactive).

In turn, `O=C1[O][SbH]23[O]C(=O)C([O]2)C2[O][SbH]4([O]C(=O)C([O]4)C1[O]3)[O]C2=O` [antimonyl] (10 µM) displayed a morphology score in test [1] of 0.138. The SARS-CoV-2 infection rate in test [2] is 99.5% (inactive).

Consider `O=C(N/N=C/c1ccc([N+](=O)[O-])o1)c1cc([N+](=O)[O-])cc([N+](=O)[O-])c1O` [nifursol] (10 µM), for which the morphology score in test [1] worked out at 0.0974. Besides, in test [2], the SARS-CoV-2 infection rate is 111% (inactive).

`O=C1NC(=O)C(c2ccccc2[N+](=O)[O-])=C1Nc1ccc(O)c(Cl)c1` (10 µM): in test [1], the morphology score was -0.00184. In test [2], the SARS-CoV-2 infection rate is 114% (inactive).

Consider `Cc1nccn1CCC(C(N)=O)(c1ccccc1)c1ccccc1` [imidafenacin] (10 µM), for which, in test [1], the morphology score was determined as 0.133. In test [2], the SARS-CoV-2 infection rate was 93% (inactive).

For the molecule `O=C(CCc1ccc(O)cc1)c1c(O)cc(O)cc1O[C@@H]1O[C@H](CO)[C@@H](O)[C@H](O)[C@H]1O` [phlorizin] (10 µM), in test [1], the morphology score came out at 0.166. Besides, the SARS-CoV-2 infection rate in test [2] is 112% (inactive).

With `NNC(=O)CSc1nc2scc(-c3ccccc3)c2c(=O)n1-c1ccccc1` (10 µM), in test [1], the morphology score was -0.0192. The SARS-CoV-2 infection rate in test [2] is 99.5% (inactive).

In turn, `CC1(C)CN(C(=O)c2ccc(-c3cccc4nc(NC(=O)C5CC5)nn34)cc2)C1` [solcitinib] (10 µM) gave a morphology score in test [1] of 0.0939. In addition, in test [2], the SARS-CoV-2 infection rate was 110% (inactive).

For `CN1CC[C@@]2(C)c3cc(O)ccc3N(C)[C@@H]12` [eseroline-(-)] (10 µM), in test [1], the morphology score stood at 0.137. Also, in test [2], the SARS-CoV-2 infection rate was 97% (inactive).

In turn, `CCOC(=O)c1c(C)[nH]c2ccc3c(c12)CN1CCc2cc(OC)ccc2C1O3` (stereo unspecified) (10 µM) displayed a morphology score in test [1] of 0.729. Further, in test [2], the SARS-CoV-2 infection rate was 28.5% (active).

Molecule `NCC(=O)N1C[C@H](NC(=O)c2ccccc2)C[C@H]1C(=O)O` [danegaptide] (10 µM) came in with a morphology score in test [1] of 0.0415. In addition, in test [2], the SARS-CoV-2 infection rate was 105% (inactive).

With `C[C@]12CC[C@H](O)CC1=CC[C@@H]1[C@@H]2CC[C@]2(C)C(n3cnc4ccccc43)=CC[C@@H]12` [galeterone] (0.833333 µM), in test [1], the morphology score was -0.052. Also, the SARS-CoV-2 infection rate in test [2] was 113% (inactive).

On to `O=C(O)c1ccc2cc(-c3ccc(O)c(C45CC6CC(CC(C6)C4)C5)c3)ccc2c1` (0.833333 µM), for which the morphology score in test [1] was 0.226. Moreover, the SARS-CoV-2 infection rate in test [2] was 87.5% (inactive).

The molecule `Nc1nc2ccc(Cl)cc2c2nc(-c3ccco3)nn12` (10 µM) gave a morphology score in test [1] of 0.125. Moreover, in test [2], the SARS-CoV-2 infection rate is 108% (inactive).

For `CC(C)(CC(=O)N1CCCC1)NCC(=O)N1C[C@@H](F)C[C@H]1C#N` (10 µM), in test [1], the morphology score was determined as 0.0148. For the same molecule, the SARS-CoV-2 infection rate in test [2] was 102% (inactive).

On to `C[C@H](N)C(=O)N[C@@]1(C(=O)O)C[C@@H](Sc2nnc[nH]2)[C@H]2[C@H](C(=O)O)[C@H]21` (10 µM), for which, in test [1], the morphology score was -0.0396. In addition, the SARS-CoV-2 infection rate in test [2] was 114% (inactive).

Consider `O=[N+]([O-])c1cccc2c(Br)n[nH]c12` [3-bromo-7-nitroindazole] (10 µM), for which the morphology score in test [1] was 0.0979. Besides, the SARS-CoV-2 infection rate in test [2] is 110% (inactive).

`O=C(CN1C(=O)C2(CCCC2)NC[C@H]1c1cc(F)cc(F)c1)Nc1ccc2c(c1)C[C@@]1(C2)C(=O)Nc2ncccc21` (10 µM) came in with a morphology score in test [1] of 0.0766. Besides, the SARS-CoV-2 infection rate in test [2] was 101% (inactive).

Regarding `CN(C[C@@H]1COCCO1)S(=O)(=O)Nc1ccc2ccc3ncc(-c4cnn(C)c4)cc3c(=O)c2c1` (0.833333 µM), in test [1], the morphology score was found to be 0.0936. Moreover, the SARS-CoV-2 infection rate in test [2] was 111% (inactive).

Consider `CC[C@]12CCCN3CCc4c(n(c5ccccc45)C(=O)C1)[C@@H]32` [vinburnine] (10 µM), for which, in test [1], the morphology score is -0.0662. Further, in test [2], the SARS-CoV-2 infection rate is 99.5% (inactive).

Regarding `COC(=O)[C@H](CC(C)C)NC(=O)c1ccc(NC[C@@H](N)CS)cc1-c1cccc2ccccc12` (10 µM), in test [1], the morphology score was -0.445. The SARS-CoV-2 infection rate in test [2] was 115% (inactive).
